These results are taken from PubChem BioAssay (NCI).

The panel holds about 83,000 compounds, 20% with a hit somewhere; the sample as a whole holds those more often.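 Method: cells in 96-well plates; compound added at one concentration; 48 h incubation; percent growth measured; values under 10 scored active.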 A number with no mark means an inactive call. Active and inactive are the calls of the source.

The test concerns MDA-MB-468 breast. The test can be described thus: NCI-60 one-dose screen, 48 h (100 = growth as untreated, 0 = no growth, -100 = all killed). As to conditions: 10 µM unless noted.
As for `O=C1Nc2ccccc2/C1=C/c1cccn1CCCCn1c2ccccc2c(=O)c2ccccc21`, the growth was 51%. In the case of `CC(C)c1cc(C(C)C)c(S(=O)(=O)Oc2ccc(NC(=O)c3ccc(Cl)cc3)cc2)c(C(C)C)c1` it was 8.01% (active). Next, `Cc1cc(-c2ccc(N=Nc3c(S(=O)(=O)O)cc4cc(S(=O)(=O)O)cc(O)c4c3O)c(C)c2)ccc1N=Nc1c(S(=O)(=O)O)cc2cc(S(=O)(=O)O)cc(O)c2c1O`: 109%.

Take `CC(C)CCC[C@@H](C)[C@H]1CC[C@H]2[C@@H]3CC=C4c5sc(Nc6cc(C(F)(F)F)cc(C(F)(F)F)c6)nc5CC[C@]4(C)[C@H]3CC[C@]12C`: the growth was 105%. Turning to `COc1cc(C(=O)/C=C/c2sc(Cl)nc2Cl)cc(OC)c1OC`, the growth is -50.9% (active).

Regarding `Oc1ccc(-c2nnc(SCc3ccc(O)c4ncccc34)n2-c2ccccc2)cc1`, the growth was -13.6% (active). For `CN(Cc1ccccc1)Cc1ccc([N+](=O)[O-])cc1I`, the growth was 93.3%. In the case of `C=C(C)[C@@H]1CC[C@]2(C(=O)N3CCN(C)CC3)CC[C@]3(C)[C@H](CC[C@@H]4[C@@]5(C)C/C(=C/c6cccnc6)C(=O)C(C)(C)[C@@H]5CC[C@]43C)[C@@H]12`, the growth was 51.5%. For the compound `CCc1cnc(=S)n(-c2ccccc2)c1`, the growth was 117%. Take `COc1cccc(-c2nn(-c3ccccc3)cc2-c2ccnc(NCCCN)c2)c1`: the growth was 17.4%. Next, `O=C(N/N=C\c1ccc(Cl)cc1)c1ccc2nc(-c3ccc(Br)cc3)[nH]c2c1`: -34.9% (active); `CCOC(=O)NNC(=S)Nc1ccccc1`: 97.7%.
